# Compounds with a hit are over-represented: about 21% of the library has one in this group of screens.
# SARS PLP yeast – blocks SARS-CoV papain-like protease in a yeast assay. Potency, µM (highest dose often 32.9 µM), inactives show at the top dose activity, positive = growth rescue, actives largely listed as activators. 330,000 compounds, 0.19% hits. S. cerevisiae expressing SARS-CoV PLpro, growth rescue; note: potency is the fitted concentration of half-maximal effect; 0% is about no effect; nearly all actives have a fitted effect of over 55% in size
# NS1 function inh – blocks influenza NS1 protein function. Potency, µM (highest dose often 46.1 µM), without a hit: at the highest dose activity, positive = more growth. 270,000 compounds, 0.4% hits; note: potency is the fitted concentration of half-maximal effect; actives are rising curves; nearly all actives have a fitted effect of over 50% in size
#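 Compounds were scored for reversing the slow growth caused by influenza A NS1 in S. cerevisiae, measured by optical density at 600 nm. Assay medium contained 2% galactose at pH 6.0; NS1-free yeast of the same strain were the positive control.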
# Pf growth 48h – inhibits P. falciparum growth in the first generation, 48 h | 310,000 compounds, 5.9% hits | Potency, µM (doses to about 28.7 µM), for inactives: top-dose activity change, negative = inhibition, usual class: inhibitors | P. falciparum luciferase growth in erythrocytes, 48 h; active = well fitted inhibition curve with a large enough effect; inconclusive = small, poorly fitted or top-dose-only effect, or another doubt; inactive = no such curve, though single readings can be large or run the other way; note: potency is the fitted concentration of half-maximal effect; % is set by controls: 0 for no effect and ±100 for the full control effect
#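 Here the parasites carry a stable luciferase gene and grow inside erythrocytes in Albumax-based RPMI medium with compound for one erythrocytic cycle. Activity is scored as loss of luminescent signal.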
# Pf growth 96h – inhibits malaria parasite growth, 96 h | 320,000 compounds, 6.9% hits | Potency, µM (titrated, usually from 28.7 µM), without a hit: at the top dose activity change, negative = inhibition, usual class: inhibitors | P. falciparum luciferase reporter growth, 96 h | AID 504834; active = well fitted inhibition curve with a large enough effect; inconclusive = small, poorly fitted or top-dose-only effect, or another doubt; inactive = no such curve, though single readings can be large or run the other way; note: potency is the fitted concentration of half-maximal effect; % is set by controls: 0 for no effect and ±100 for the full control effect
#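 96 h incubation, 37 C, 5% CO2, of luciferase-reporter P. falciparum-infected RBCs (2% hematocrit, 0.05% parasitemia final) with test compounds; endpoint luminescence.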
# CHX counter – counter-screen hit for Shiga toxin inhibitors, cycloheximide; cell reporter, cycloheximide protein synthesis inhibition counterscreen; max response, %; 300,000 compounds, 12% hits; in the data active = max response mostly above about 13%, no sharp cut-off; inactive = mostly below about 14%; note: read at 38.3 µM for the half of the compounds with a filed dose; 0% is about no effect
# Shiga inhibitor – blocks Shiga toxin action in Vero cells. 290,000 compounds, 9.2% hits. inhibition, % at 38.7 µM. Vero cells, Shiga toxin protein synthesis inhibition reporter. AID 2315; in the data active = inhibition mostly above about 28%, no sharp cut-off; inactive = mostly below about 43%; note: 0% is about no effect
# Starred values were filed as active, the others as inactive; ? = inconclusive; nt = no result shown; + = active, no number; [ ] = another dose, or the depositor's remark. Unless noted, calls come from the whole dose curve.
SMILES,SARS PLP yeast,NS1 function inh,Pf growth 48h,Pf growth 96h,CHX counter,Shiga inhibitor
O=C(O)CSc1cc(C(=O)c2ccccc2O)cn2c(=O)c3c4c(sc3nc12)CCCC4,0.6%,-35.1%,20.6%,85.9%,-6.9,-5.1
CC1CCCN(C(=O)CCl)C1 (configuration not stated),14.0%,-1.9%,4.65µM*,1.47µM*,-2.1,2.8
CCOC(=O)CSc1nc2ccccc2c(=O)[nH]1,2.6%,-5.0%,20.4%,12.1%,-1.2,-4.8
Cc1cc(C)cc(NC(=O)N2CCNC(=O)C2CC(=O)Nc2cc(Cl)ccc2Cl)c1 (configuration not stated),5.7%,5.5%,44.1%,?,-4.8,9.9
O=C1CN(C(=O)/C=C/c2ccccc2F)c2ccccc2N1,1.6%,-6.4%,0.0%,30.2%,27.4*,75.5*
COC(=O)Cn1cc(C(=O)c2ccco2)c2ccccc21,-9.5%,-53.4%,15.9%,38.9%,0.4,-14.7
Cc1cc(N)ccc1-n1c(C)ccc1C,-13.7%,5.8%,7.38µM*,10.9%,5.1,-2.8
CCOC(=O)[C@@H]1[C@H]2COc3ccc(Br)cc3[C@@H]2N2C(=O)N(c3ccc(C(F)(F)F)cc3)C(=O)[C@@]12C,-6.5%,28.9%,?,9.28µM*,-3.0,1.4
COc1ccc(Cn2c(C)nc3oc4cc(OC)ccc4c(=O)c3c2=O)cc1,4.1%,1.7%,?,?,-8.0,-13.5
O=C(CCC1CCCN(C(=O)COc2ccccc2)C1)N1CCN(c2ccccn2)CC1 (configuration not stated),-1.8%,-1.4%,10.4µM*,0.5%,-0.2,-9.6
Cc1ccc(NS(=O)(=O)c2cc([N+](=O)[O-])ccc2NNC(=S)Nc2cc(C)ccc2C)c(C)c1,6.0%,12.6µM*,14.7µM*,9.28µM*,5.1,-13.1
C=CCn1c(=O)c(C(=O)Nc2ccccc2C(=O)OCC)c(O)c2ccccc21,-0.7%,-1.9%,5.7%,nt,2.5,3.4
O=C1C=C(c2ccc(Oc3ccccc3)cc2)C[C@@H](c2ccc(F)cc2)C1,5.2%,nt,?,-15.6%,nt,nt
Fc1ccc(NC(=S)N2CCn3cccc3C2c2cccnc2)cc1 (configuration not stated),-3.2%,nt,?,-16.5%,-4.1,-10.0
NS(=O)(=O)c1cnccc1Nc1ccc(Cl)c(Cl)c1,19.4%,-18.0%,-7.5%,?,-2.8,0.8
COC(=O)C1=C(c2cccc(OCc3ccccc3)c2)C[C@@H]2CC[C@H]1N2C(=O)NCc1ccc(C(F)(F)F)cc1,0.0%,nt,13.1µM*,5.22µM*,nt,nt
Cc1cc(C)c2[nH]c(C(=O)Nc3ccc4c(c3)OCO4)cc2c1,-5.1%,7.5%,-10.2%,5.8%,15.6*,45.9
Cc1n[nH]c(=S)n1/N=C/c1ccc(-c2ccccc2[N+](=O)[O-])o1,2.9%,-1.7%,16.8%,nt,12.8*,32.5
O=C(CC1C(=O)NCCN1CCCc1ccccc1)NCCc1ccccc1Cl (configuration not stated),1.6%,-9.2%,13.1µM*,?,-0.6,-8.3
CN1CCCC(C(=O)c2ccc(-c3ccccc3)cc2)C1 (configuration not stated),5.7%,14.1%,?,?,23.1*,33.9*
COc1ccc(-c2nnc(NC(=O)c3ccc([N+](=O)[O-])o3)o2)c(OC)c1,-5.2%,5.9%,14.7µM*,11.7µM*,-1.6,-4.0
CCCCSc1ncnc2[nH]ncc12,0.2%,-7.2%,6.9%,41.2%,22.5*,24.7
COC(CN(C)S(=O)(=O)c1cc2c3c(c1)CCN3C(=O)CC2)OC,-3.5%,-0.1%,13.0%,31.7%,2.8,13.7
COc1ccc(C)cc1NC(=O)C/C(C)=N/NC(=O)Cc1cccc2ccccc12,-2.1%,2.2%,-12.9%,19.7%,-4.5,-3.1
O=[N+]([O-])c1ccc(C[n+]2ccc(Cc3ccccc3)cc2)cc1,-0.8%,nt,3.7µM*,34.8%,5.7,-11.2
SMILES,SARS PLP yeast,NS1 function inh,Pf growth 48h,Pf growth 96h,CHX counter,Shiga inhibitor
O=C(NC1CCCCC1)C(c1ccc(O)cc1)N(C(=O)c1cnccn1)c1cccc(F)c1 (configuration not stated),5.5%,-5.0%,-1.8%,17.7%,-4.0,4.2
Cc1ccccc1[C@]1(C)ON(c2ccccc2C(F)(F)F)C1=O,2.1%,nt,1.85µM*,1.31µM*,nt,nt
Cc1ccccc1O,2.4%,nt,nt,nt,nt,nt
COc1ccccc1C(=O)N1CCc2ccccc21,1.9%,-1.6%,-9.7%,-17.2%,1.7,-1.1
CCCC(=O)N1CCN(Cc2nc3cc([N+](=O)[O-])ccc3n2C)CC1,-1.7%,8.0%,8.3%,-28.1%,3.7,-2.0
CCOc1ccc(NC(=O)CCC(=O)NNS(=O)(=O)c2ccccc2[N+](=O)[O-])cc1,0.3%,0.3%,-88.1%,19.4%,2.3,5.3
CC1CCN(S(=O)(=O)c2ccc(NC(=O)Cc3ccc(S(=O)(=O)N4CCOCC4)s3)cc2)CC1,-0.5%,nt,-21.4%,?,nt,nt
Cc1nnc(N/N=C/c2ccc(-c3ccccc3F)o2)n1N,-4.8%,nt,30.4%,17.4%,25.1*,149.8*
CCOC(=O)c1ccc(NC(=O)NC(C)C2CCCO2)cc1 (configuration not stated),-0.5%,0.8%,3.5%,nt,12.1*,36.4
CCCn1c(O)c(N=NC(=O)c2ccco2)c2ccccc21,-11.9%,-41.8%,?,?,7.9,52.8*
N#C/C(=C\c1ccccc1O)C(=O)Nc1cccnc1,-0.4%,-1.7%,?,?,46.0*,57.2*
CC1CCN(CCCn2c(=S)[nH]c3c(sc4ccccc43)c2=O)CC1,-0.2%,nt,39.8%,-31.2%[5.75 µM],22.0*,105.1*
Cc1cnn(-c2cc(N/N=C/c3ccccc3)ncn2)c1,0.5%,2.3%,-2.1%,50.5%,15.8,37.4
Cc1noc(C)c1COC(=O)c1ccccc1Oc1ccccc1,0.1%,-11.5%,-4.7%,13.1µM*,-2.7,-19.6
O=C(O)c1ccc(Oc2c(C(F)(F)F)oc3cc(O)ccc3c2=O)cc1,-1.0%,nt,121.7%,310.6%,-1.9,17.4
CSc1ccccc1OCc1cc(C(=O)N2CCCC(C)C2)no1 (configuration not stated),7.2%,-23.6%,61.1%,0.3%,26.8*,89.4*
CC(/C=N/NC(=O)c1n[nH]c2c1CCC2)=C\c1ccccc1,2.4%,-2.0%,-8.5%,nt,31.6,79.5
Cc1ccc(S(=O)(=O)N2CCN(CC(=O)N/N=C/C=C/c3ccccc3)CC2)cc1,2.5%,-14.7%,0.0%,26.4%,-1.6,-9.4
COc1cccc(N(CC(=O)N/N=C(\C)c2cccs2)S(C)(=O)=O)c1,-0.5%,-1.1%,-0.2%,-7.3%,-1.1,11.9
Cc1cc(C)c2cc3c(N)c(C(=O)N4CCOCC4)sc3nc2c1,2.1%,4.0%,?,?,-0.9,-3.2
CC(C)n1c(N2CCN(C(=O)Nc3ccc(Cl)cc3)CC2)nc2ccccc21,-2.5%,-6.8%,?,20.9%,-1.0,33.8*
COc1ccc(C(C)=O)cc1COC(=O)CCNS(=O)(=O)c1ccc(C(C)=O)cc1,?,-9.0%,-0.6%,-29.5%,-1.8,-0.9

# Screens deposited in PubChem by National Center for Advancing Translational Sciences (NCATS).
